According to ChEMBL document CHEMBL4888484, “Replenishing the malaria drug discovery pipeline: Screening and hit evaluation of the MMV Hit Generation Library 1 (HGL1) against asexual blood stage Plasmodium falciparum ,using a nano luciferase reporter read-out” (2022):
The campaign covered roughly 150,000 compounds. About 540 (0.36%) showed an effect of 50% or more. This is one part of a sample in which strong results are shown more often than they occur.

Tested on: Plasmodium falciparum
Experiment: Primary screen in NF54 nanoGlo assay, in single point, at 2uM, 72h; a lower Z score goes with more inhibition
Type: functional, Erythrocyte
Settings: timepoint 72 hour

SMILES | % Inhibition [%] | Z score
Cn1nc(C2CCCC2)cc1NC(=O)c1ccc(OCC(=O)O)cc1 | 1 | -0.23
O=C(Cc1ccccc1)N1CCN(c2cc(N3CCCC3)ncn2)CC1 | -8 | 0.94
CCc1nc(CCNC(=O)Cc2sc(N)nc2C)no1 | -22 | 2.33
CC1(C)C(CNC(=O)CCn2cc(C(N)=O)c(=O)[nH]c2=O)C1(C)C | 19 | -2.23
CC1(C)OCc2cc(CNc3ccc4oc(=O)[nH]c4c3)ccc2O1 | 96 | -13.84
CCOC(=O)c1nccc(C#N)c1Cl | 40 | -5.19
O=C1C[C@@H](C(=O)N2CC(Cc3ccoc3)C2)NC(=O)N1 | -12 | 1.39
Cc1ccccc1N1C(=O)CN(C(=O)C2COc3ccccc3O2)CC1C (stereo not given) | -1 | 0.18
C#CCNC(=O)c1ccc(N[C@@H](C)COC)nc1 | -9 | 1.46
NC(=O)[C@@H]1CCCN1C(=O)c1ccnc(OC2CCCCC2)c1 | 53 | 0.89
O=C(NC1CC1c1ccc(F)cc1)N1CCN(c2ccccc2O)CC1 (stereo not given) | -7 | 1.5
COc1ccc(CCNC(=O)c2cc3c(=O)[nH]c(C)cn3n2)cc1OC | 61 | -7.83
CCO[C@H]1CN(C(=O)Cc2nc(C)sc2C)C[C@@H]1O | 0 | 0.05
Cc1ccccc1Cc1c(C)[nH]c2[nH]n(-c3ccccc3)c(=O)c2c1=O | 10 | -1.18
CCN1CCN(CCN2CC3(CCN(Cc4ccccc4C#N)CC3)OC2=O)CC1 | 2 | -0.49
CCn1c(N2CCC[C@H](C(=O)NCc3cccc(Cl)c3)C2)cc(=O)n(C)c1=O | -20 | 3.09
c1ccc(-c2cc([C@@H]3NCCc4[nH]cnc43)on2)cc1 | -4 | 0.56
COc1ccc(-n2c(CN3CCCC3)n[nH]c2=O)c(C)c1 | -9 | 0.87
Cc1ccc(CNC(=O)CC2CC2)c2cccnc12 | -16 | 2.46
Cc1nc(-c2c(C)c(C)nn(C)c2=O)sc1C(=O)NC[C@H](C)N1CCc2ccccc21 | 31 | -3.46
CCOc1cccc2[nH]cc(CC(=O)N[C@H](c3nccn3C)C3CC3)c12 | 7 | -0.9
c1cc(-c2ccc(N3CCNCC3)nn2)ccn1 | 5 | -1.03

SMILES | % Inhibition [%] | Z score
C[C@H]1CN=C2C=C(N3CCN(C(=O)Nc4ccccc4C(F)(F)F)CC3)N=CN21 | -11 | 1.77
O=C(NCCn1c(=O)[nH]c2ccsc2c1=O)c1cc(-c2ccc(F)cc2)c[nH]1 | -4 | 0.72
COc1ccc(S(=O)(=O)c2c(N)n(Cc3ccc(C)cc3)c3nc4ccccc4nc23)cc1 | -6 | 0.56
O=C1CCC(C(=O)N2CCC[C@H]2c2ccncc2)=NN1c1ccccc1 | 67 | 1.73
Cc1noc(C)c1N(C)C(=O)Nc1cccnc1 | -2 | 0.36
CC(C)(C(=O)N[C@H]1CCN(Cc2cccnc2)C[C@@H]1O)N1CCOCC1 | -3 | 0.41
O=S(=O)(c1ccc2c(c1)OCCO2)N1CC[C@H](Oc2ccncc2Cl)C1 | -7 | 1.4
CCOc1cccc(-c2ccc3nc(-c4cccc(OC)c4)c(CCC(=O)NC4CC4)n3c2)c1 | 4 | -0.75
COc1ccccc1C(=O)NC1=NN2C(=NC(c3ccc(Cl)cc3)=C[C@H]2c2ccccc2)N1 | -8 | 0.83
CCc1nc2c(C(=O)N3CCOc4c(C)cc(C)cc43)ccnc2[nH]1 | 71 | -10.67
Cc1cccc(CN2CCC[C@H](C(=O)c3ccc4c5c(cccc35)CC4)C2)n1 | 58 | -11.5
O=C(N[C@H]1CCc2cc(F)c(F)c(F)c21)N1CCn2ncnc2C1 | -5 | 1.12
CC1CC(N2CCCC(n3cnc4ccccc43)C2)CN1C (stereo not given) | -5 | 0.43
COCCCn1c(NS(=O)(=O)c2ccc3ccccc3c2)c(S(=O)(=O)c2ccc(C)cc2)c2nc3ccccc3nc21 | 57 | -8.33
CCS(=O)(=O)Nc1ccnn1[C@@H](C)C1CC1 | 3 | -0.45
C[N+]12CCCCC1C(OC(=O)C1(c3ccccc3)CCCC1)CCC2 (stereo not given) | 63 | -6.6
Cc1nc2ccc(NC(=O)Nc3ccc(F)cc3F)cc2s1 | -9 | 1.17
Cc1ccc(S(=O)(=O)N(CC(=O)N[C@@H](C)c2ccccc2)c2cccc(Br)c2)cc1 | 50 | -1.08
O=C(Nc1cccc2c1CCCC2)c1cccc(S(=O)(=O)N2CCCCC2)c1 | -16 | 1.73
Cc1cccc(C(=O)N=C(N)Nc2nc3ccccc3s2)c1 | -8 | 0.72
C[C@@H]1CN(c2nc(C(F)F)nc3ccc(F)cc23)C[C@H](C)N1 | -4 | 0.64
Oc1cccc(CN2CCC3(CC2)C[C@H](c2ccccc2)CN(C2CC2)C3)c1 | 76 | -2.68

SMILES | % Inhibition [%] | Z score
COc1nccc2c(NCc3cn(C(C)(C)C)nn3)cccc12 | 5 | -1
COc1ccc(C(CO)CNC2[C@@H]3CCC[C@@H]3C2(C)C)cc1 (stereo not given in full) | 0 | -0.02
Cc1cc(C(F)(F)F)n(C[C@@H](C)Cn2cc(-c3cncnc3)nn2)n1 | -6 | 0.77
CC(C)CC[C@@]1(C2CC2)NC(=O)N(Cc2ccc(C#N)cn2)C1=O | -14 | 2.83
Cc1ccc(C(=O)N(Cc2cccc(F)c2)c2ccc(CC(=O)N[C@@H](C)c3ccccc3)cc2)cc1 | 74 | -8.26
Cc1nn(C)c(C)c1CC(=O)N1CCC2(CCC2)S(=O)(=O)CC1 | -5 | 0.46
COc1ccc(NC(=O)c2sc3nc(C)c(C(=O)Nc4ccc(C)cc4C)c(-c4ccccc4Cl)c3c2N)cc1 | 38 | -3.76
COc1cc(Cl)c(C)cc1NC(=O)c1nc2cc(C)c(C)cc2n(C)c1=O | 37 | 0.48
CCNC(=O)N[C@H]1CCN(C2CCCCCC2)C1 | 1 | -0.09
c1ccc(COC[C@H](Nc2ncnc3ccccc23)c2ccccc2)cc1 | -12 | 1.08
O=C(Nc1cccnc1O)c1nc(C2CC2)n(-c2ccccc2)n1 | 33 | -3.76
CCOC(=O)N1CC[C@H](NC2(c3cc(F)ccc3F)CC2)C1 | -9 | 1.36
CS(=O)(=O)N1CCC(Nc2ncnc3cc(Cl)ccc23)CC1 | 18 | -2.07
Cn1cnnc1N1CCN(C(=O)NC[C@]2(C)C[C@H]2c2ccccc2)CC1 | -9 | 1.79
COc1cccc(-c2nn(-c3nc(-c4ccccc4)cc(C(F)(F)F)n3)c(-c3cccc(OC)c3)c2Cl)c1 | 38 | -3.81
C[C@H]1CN(C2=Nc3ccc(C(F)(F)F)cc3Oc3ccccc32)CCN1C(=O)C1CCCCC1 | -10 | 0.96
O=C(COc1ccc(Br)cc1)Nc1ccc2c(c1)OCCCO2 | -9 | 0.79
Cc1cn2nc(C(=O)NCCc3ccc(S(N)(=O)=O)cc3)cc2c(=O)[nH]1 | -18 | 3.38
Cc1ccnc(N2CCC(O)(Cn3ccnc3)CC2)n1 | -12 | 1.12
CCn1c(CN[C@H](c2ccccc2)c2cccs2)nc2cc(S(=O)(=O)N3CCCCC3)ccc21 | 14 | -1.61
COC[C@H]1CN(C)CC12CCN(C(=O)Cc1ccc(Cl)cc1)CC2 | 9 | -1.07
COc1ccc(-n2nc(C(=O)N3CCN(C)CC3)c(=O)n(Cc3cccc(C(F)(F)F)c3)c2=O)cc1OC | -2 | 0.34

SMILES | % Inhibition [%] | Z score
O=C(Nc1ccnn1C1CCC1)c1ccc(-c2cn[nH]c2)cn1 | -10 | 1.42
CNc1nc(N2CCOCC2)nc2ccccc12 | 2 | -0.34
FC(F)(F)C1CN(c2nc(-c3ccccn3)nc3c2CCC3)C1 | 75 | -13.36
Cc1cc(OC[C@@H](O)CNC(C)(C)CC(C)(C)C)cc(C)c1Cl | 51 | -6.83
Cc1ccc(N2S(=O)(=O)c3ccccc3S2(=O)=O)cc1 | 4 | -0.44
O=C(c1ccncc1F)N1CCCC[C@@H]1CCc1ccccn1 | -23 | 2.29
COCCN(CCOC)C[C@H](O)Cn1c(-c2ccccc2)c(-c2ccccc2)c2cc(C)ccc21 | 0 | 0.06
Cc1cccc(NC(=O)c2c[nH]c3nc(C)ccc3c2=O)c1 | 4 | -0.5
CN1CC2(CCN(C(=O)c3ccccc3O)CC2)C[C@@H](c2ccccc2)C1=O | -14 | 1.81
Oc1ccc2ncccc2c1[C@@H](Nc1ccccn1)c1cccc(Br)c1 | 58 | -12.1
CNC(=O)c1ccc(NC2CC3CC3C2)nn1 (stereo not given) | 6 | -0.99
CC(C)c1nnc2c3ccccc3nc(N3CCN(C(=O)c4ccc(Cl)cc4)[C@@H](C)C3)n12 | -1 | 0.12
Cc1cc(Nc2ccc(C)c(Cl)c2)c2cccc(C)c2n1 | 23 | -2.05
Cc1ccc(NC(=O)Cc2nnc(-c3ccc4ncccc4c3)o2)c(Cl)c1 | -6 | 0.57
Cc1oc(-c2ccn[nH]2)cc1S(=O)(=O)Nc1cccc(Cl)c1 | 59 | -0.35
N[C@H]1COc2ccc(Br)cc2C1=O | 73 | 0.56
CC(=O)N[C@@H]1CN(Cc2nccn2Cc2ccccc2)C[C@H]1c1nccn1C | 30 | -1.12
COc1ccc(C(=O)C[n+]2cc(-c3cccc(Br)c3)n(C)c2N)cc1 | 3 | -0.43
CC[C@H]1CCCCCN1C(=O)c1ccnc(OC2CCC2)c1 | -5 | 0.5
